D2 ag-1 – D2 dopamine receptor (human) agonism; HEK293 T-REx D2 cells, calcium flux agonist mode; hit rate 0.53% among 340,000; P14416; activation, % at 2 µM;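 active = activation over 3 SD above normal in the single-dose calcium agonist read, cut at about 30% in these data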; also: 0% is about no effect
Target sequence (P14416 whole entry, looked up): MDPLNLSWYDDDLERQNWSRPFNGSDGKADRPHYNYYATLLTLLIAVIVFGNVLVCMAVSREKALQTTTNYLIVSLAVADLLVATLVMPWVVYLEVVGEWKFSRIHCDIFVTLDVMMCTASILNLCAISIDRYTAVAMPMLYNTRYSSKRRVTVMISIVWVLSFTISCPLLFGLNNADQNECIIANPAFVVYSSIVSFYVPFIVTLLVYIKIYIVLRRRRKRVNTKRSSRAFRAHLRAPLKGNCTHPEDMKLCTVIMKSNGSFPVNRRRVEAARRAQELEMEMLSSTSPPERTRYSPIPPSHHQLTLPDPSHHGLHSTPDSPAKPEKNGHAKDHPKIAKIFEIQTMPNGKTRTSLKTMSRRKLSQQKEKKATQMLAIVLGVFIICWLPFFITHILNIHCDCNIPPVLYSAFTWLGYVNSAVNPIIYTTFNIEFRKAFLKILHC
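HEK293 Trex D2 cells, tetracycline-induced, o/n 30 C 5% CO2; no-wash Ca dye, RT 30–90 min; 10-cycle baseline, 23 nl cpd added, kinetic Ca read 180 s; agonist hits = positive Ca response.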
D2 PAM-1 – D2 dopamine receptor (human) potentiation; potentiation, % at 10 µM; P14416; AID 485347; HEK293 T-REx D2, calcium flux, EC20 dopamine potentiation; hit rate 0.34% among 340,000;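 active = potentiation over 3 SD above the plate norm, cut at about 30% in these data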; also: 0% is about no effect
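Primary screen. Calcium kinetics in induced HEK293 T-REx D2 cells: compound pre-addition 180 s, EC20 dopamine, 180 s more.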
D2 ag-2 – agonists of human D2 dopamine receptor (beta-arrestin) | hit rate 0.084% among 360,000 | DiscoveRx PathHunter D2 beta-arrestin, luminescence, 90 min; 100% = 57 uM dopamine signal | activation, % (test concentration not listed) | P14416; in the data active = activation above about 40%; inconclusive = between about 15% and that limit
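Agonist mode: compounds alone added to overnight-plated D2 PathHunter cells for 90 min at 37 C, with 57 uM final dopamine (EC100) defining full response. Beta-arrestin recruitment detected by chemiluminescent reagent, read after 1 h at ambient temperature.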
D2 antag – antagonists of human D2 dopamine receptor; HEK293 TREx D2 cells, calcium flux, dopamine EC80; hit rate 2% among 340,000; P14416; inhibition, % at 10 µM; in the data active = inhibition above about 30%; inactive = below that, where a call was filed; also: 0% is about no effect
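Overnight-induced (tetracycline, 30 C) HEK293 T-REx cells carrying force-coupled D2 receive a no-wash calcium dye, then compound, then EC80 dopamine at 180 s; signals are read kinetically throughout.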
D2 PAM-2 – human D2 receptor positive allosteric modulation | P14416 | DiscoveRx D2 beta-arrestin cells, luminescence, 90 min; 100% = 57 uM dopamine signal | potentiation, % (test concentration not listed) | hit rate 0.23% among 360,000 | AID 624464; in the data active = potentiation above about 50%; inconclusive = mostly about 30% to 49%
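PathHunter beta-arrestin assay in DiscoveRx D2 cells. Compounds were added with an EC20 of dopamine (50 nM final) for 90 min at 37 deg C. Luminescence was read 1 h after detection reagent, with 57 uM dopamine as the EC100 control.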
* = called active by the depositor; ? = inconclusive; · = not tested or not shown; ! = repeats disagree. Most compounds without a hit are left out; they make up all but 2.4% or so of the library.

SMILES	D2 ag-1	D2 PAM-1	D2 ag-2	D2 antag	D2 PAM-2
CCOCCc1nnc(NC(=O)C(=O)c2cc(C)n(-c3ccc(C)c(C)c3)c2C)s1	-0.1	4.5	·	·	·
CCc1ccc2c(c1)c(=O)c(C(=O)c1ccccc1)cn2CC(=O)Nc1ccc(C)c(Cl)c1	1.0	-23.6	·	·	·
CCOC(=O)c1ccccc1NC(=O)COC(=O)CC(C)(C)CC1=NS(=O)(=O)c2ccccc2N1	0.1	2.8	·	·	·
COC(=O)CNC(=O)c1cccs1	0.5	-7.6	-2.3	65.9*	4.9
COc1ccc(-c2[nH]c(-c3cccc(OC)c3)nc2SCC(=O)NCc2ccco2)cc1	-0.6	-20.7	0.3	39.0*	-6.4
Cc1cc(C(=O)N2CCN(C/C=C/c3ccccc3)CC2)no1	1.1	1.0	0.3	5.5	-9.1
NC[C@H]1O[C@H](O[C@H]2[C@H](O)[C@@H](O[C@H]3O[C@H](CO)[C@@H](O)[C@H](N)[C@H]3O)[C@H](N)C[C@@H]2N)[C@H](N)C[C@@H]1O	1.9	-3.5	-1.8	36.9*	5.9
Cc1nn(-c2ccccc2)c(C)c1/C=N/NC(=O)CSc1nnc(-c2ccccc2)n1-c1ccc(Cl)cc1	-1.6	35.0*	-4.3	-8.6	-3.4
Cc1ccc(S(=O)(=O)N2CCC(C(=O)Nc3ccc(C)c(Cl)c3)CC2)cc1	-1.0	-24.2	·	·	·
COc1ccc(CN2CCN(c3ccccc3OC)CC2)cc1OC	0.7	-33.2	-4.5	66.0*	-2.6
Cc1ccc(OCc2nc(-c3ccc(C(=O)N4CCN(c5cc(Cl)ccc5C)CC4)cc3)oc2C)cc1	·	-2.1	·	·	·
CN1CCCN(Cc2nc(-c3ccc(Cl)cc3)no2)CC1	1.0	7.8	-1.4	11.4	-13.9
CC(C)[C@H](NC(=O)c1ccco1)C(=O)Nc1ccc(OC(F)F)cc1	-0.3	3.6	-1.6	-2.4	-1.2
CCc1cccc(CC)c1NC(=O)CCCSc1nc2ccccc2s1	-1.4	-2.3	1.9	30.3*	15.0
N#C/C(=C\c1ccc(-c2ccc(F)cc2)o1)C(=O)Nc1nc(-c2cccs2)cs1	-0.1	-2.5	-6.4	5.0	-37.9
COc1ccc(C(CNC(=O)COc2ccc(F)cc2Br)N2CCCC2)cc1 (centres undefined)	-0.7	42.1*	-3.2	1.4	-21.4
O=C(CSc1ncnc2nc[nH]c12)c1ccc(Cl)cc1	1.8	2.5	5.7	14.2	-1.4
CC(C)N(C(=O)N1CCN(c2ccnc3cc(Cl)ccc23)CC1)C(C)C	-1.5	-7.7	3.4	30.5*	11.9
CCN(CC)S(=O)(=O)c1ccc(NC(=O)Cn2c(=O)sc3ccccc32)cc1	1.2	3.2	-1.0	43.0*	-11.9
CN1CCCN(Cc2ccc(Cl)cc2Cl)CC1	-0.3	-19.8	-2.1	34.6*	-30.5
O=C(c1ccc(N2CCC3(CC2)OCCO3)c([N+](=O)[O-])c1)N1CCOCC1	-0.3	19.1	-3.5	31.2*	-5.0
Cc1ccc(N2CCN(CC3CC=CCC3)CC2)cc1 (centres undefined)	0.2	-16.3	-1.8	36.5*	-15.4
COc1ccccc1/C=C/CN1CCN(Cc2ccc(F)cc2)C(CCO)C1 (centres undefined)	·	·	-2.1	·	-17.6
COc1ccc(Cl)cc1NC(=O)CN(C)C(=O)c1ccc(C)s1	-0.5	3.0	-0.3	-0.6	-3.1
CCN(CC)S(=O)(=O)c1ccc(-n2cnc3cc(C)c(C)cc32)nc1	0.6	37.8*	-0.7	-10.1	-9.9
SMILES	D2 ag-1	D2 PAM-1	D2 ag-2	D2 antag	D2 PAM-2
Clc1ccc2nc(C3CCN(Cc4ccccc4)CC3)[nH]c2c1	-1.1	-18.0	-1.5	52.5*	-18.3
OCCN1CCN(CC/C=C2/c3ccccc3Sc3ccc(Cl)cc32)CC1	-1.5	-12.2	-2.1	73.0*	-23.8
CCCn1c2ccccc2c2cnn(CC(=O)N(Cc3ccccc3)C(C)C)c(=O)c21	25.7	5.5	·	·	·
CC[N+](C)(C)CC/C=C1/c2ccccc2Sc2ccc(Cl)cc21	-1.7	-15.0	-5.4	15.4	-19.1
Cn1c(=O)c2c(nc(N/N=C/c3ccco3)n2C)n(C)c1=O	-0.1	-0.7	2.1	52.3*	3.7
CC(=O)c1ccc(NC(=O)CCCc2nc(-c3cccc(C)c3)no2)cc1	-1.4	-22.7	·	·	·
Cc1ccc(NC(=O)C2CCCN(C(=O)c3cnn(-c4ccc(F)cc4)c3-n3cccc3)C2)c(Cl)c1 (centres undefined)	-1.2	-0.2	·	·	·
Cc1ccc(/C=N/Nc2ccc(Cl)c(C(=O)O)c2)s1	-0.6	8.6	5.1	-7.2	51.3*
COc1ccccc1N(C)S(=O)(=O)c1ccc(C(=O)NCC2CCCCC2)cc1	-0.1	-28.4	1.9	79.8*	-3.0
CNC(=O)c1sccc1-n1cccc1	-0.1	-0.1	-1.0	-8.9	-18.7
Cc1ccc(S(=O)Cc2ccc(C(=O)NC3CCCCCC3)o2)cc1 (centres undefined)	-0.4	16.0	·	·	·
COCc1cc(C)n(CC(=O)N2CCCC2)c(=O)c1C#N	1.7	-3.9	1.8	30.8*	-5.2
COc1cccc2c1Oc1ncccc1N(C(=O)CCC(=O)NC(C)C)C2	0.6	5.5	·	·	·
COc1cc2c(cc1OC)CN(C(=O)CSc1nc(C)cc(C)c1C#N)CC2	0.1	34.5*	-3.4	11.7	-11.1
CCC1CN(C(=O)N2CCC(C(=O)NCCc3ccc(OC)cc3OC)CC2)c2cc(C)ccc2O1 (centres undefined)	1.5	15.8	·	·	·
COc1ccc(S(=O)(=O)N2CCN(Cc3ccc4c(c3)OCO4)CC2)c2ccccc12	0.4	-10.1	-3.3	31.3*	-4.6
CC(=O)OC1C(N2CCCCC2)c2c(ccc(/C=C/C(=O)N3CCCCC3)c2O)OC1(C)C (centres undefined)	0.4	4.5	1.1	30.4*	1.1
Cc1c2ccccc2nc2c(F)c(NC(C)C)c(F)c(F)c12	44.8*	2.1	1.8	28.1	5.2
O=C(CC1CCCCC1)Nc1ccc(-c2ccc3nncn3n2)cc1	0.1	43.1*	-2.4	10.7	-1.6
Cc1ccc(S(=O)(=O)C(CNC(=O)COc2ccccc2)c2ccco2)cc1 (centres undefined)	-1.6	14.2	·	·	·
Cc1[nH]c2ccccc2c1C1C(c2ccccc2)=NN=C(C(C)C)N1O (centres undefined)	0.4	30.9*	0.9	6.1	11.9
CCN(CC)CCCNC(=O)c1cc2c(-c3cccc(OC)c3)nn(C)c2s1	0.3	-2.4	0.1	-27.9	-49.4
O=C(CN1CCN(c2ccccn2)CC1)NCCc1ccccc1	5.5	-5.7	4.8	-7.4	-3.6
OC(CNCC1CCCCC1)COc1ccccc1 (centres undefined)	0.4	-20.1	-1.0	46.5*	-22.1
CC(C(=O)N1CCc2ccccc21)N(C)CC(=O)Nc1cccc(F)c1 (centres undefined)	5.0	-22.0	-1.8	38.9*	-34.0
CCOC(=O)c1sc(=S)n(-c2ccc(C)cc2)c1SC	0.7	13.9	-5.4	47.6*	-7.1
CC(C)=C(NC(=O)c1ccccc1)C(=O)NC(Cc1ccccc1)C(=O)O (centres undefined)	0.8	-1.8	0.6	38.9*	-1.1
CCC(O)c1nc2ccccc2n1CCOc1cc(C)cc(C)c1 (centres undefined)	-0.7	11.1	·	·	·

Assay outcomes from PubChem.
